Source: PubChem (National Center for Advancing Translational Sciences (NCATS))
An excerpt weighted towards active compounds, which were near 21% of everything screened.
NS1 function inh – qHTS Assay for Inhibitors of Influenza NS1 Protein Function | Potency, µM (titrated, usually from 46.1 µM), inactives show top-dose activity, positive = more growth | 270,000 compounds, 0.4% hits; also: potency is read from the fitted curve at half-maximal effect; actives are rising curves; nearly all actives have a fitted effect of over 50% in size
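Recovery from NS1-induced slow growth read by OD600 in budding yeast switched to galactose assay medium (pH 6.0, -URA) at 1:100 dilution. Compound 23 nl per well; the matching strain lacking NS1 serves as control.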
Shiga inhibitor – A qHTS for Small Molecule Inhibitors of Shiga Toxin; inhibition, % at 38.7 µM; Vero cells, Shiga toxin protein synthesis inhibition reporter; 290,000 compounds, 9.2% hits; AID 2315, 2010; in the data active = inhibition mostly above about 28%, no sharp cut-off; inactive = mostly below about 43%; also: 0% is about no effect
SARS PLP yeast – qHTS of Yeast-based Assay for SARS-CoV PLP. AID 485353, 2010. S. cerevisiae expressing SARS-CoV PLpro, growth rescue. Potency, µM (titrated, usually from 32.9 µM), inactives show top-dose activity, positive = growth rescue, usual class: activators. 330,000 compounds, 0.19% hits; also: potency is read from the fitted curve at half-maximal effect; 0% is about no effect; nearly all actives have a fitted effect of over 55% in size
Pf growth 96h – Primary qHTS for delayed death inhibitors of the malarial parasite plastid, 96 hour incubation; P. falciparum luciferase reporter growth, 96 h; 320,000 compounds, 6.9% hits; Potency, µM (series often up to 28.7 µM), inactives show at the top dose activity change, negative = inhibition, most hits filed as inhibitors; active = well fitted inhibition curve with a large enough effect; inconclusive = small, poorly fitted or top-dose-only effect, or another doubt; inactive = no such curve, though single readings can be large or run the other way; also: potency is read from the fitted curve at half-maximal effect; % is scaled to controls: 0 for no effect and ±100 for the full control effect
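Plates of compound plus infected erythrocytes (2% hematocrit, 0.05% parasitemia final) incubate 96 hours, 37 C, 5% CO2. Detection reagent added; reduced luminescence from the parasites' luciferase reporter flags inhibition.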
Pf growth 48h – Primary qHTS for delayed death inhibitors of the malarial parasite plastid, 48 hour incubation; P. falciparum luciferase growth in erythrocytes, 48 h; 310,000 compounds, 5.9% hits; Potency, µM (series often up to 28.7 µM), for the others: at the top dose activity change, negative = inhibition, hits mostly inhibitors; active = well fitted inhibition curve with a large enough effect; inconclusive = small, poorly fitted or top-dose-only effect, or another doubt; inactive = no such curve, though single readings can be large or run the other way; also: potency is read from the fitted curve at half-maximal effect; % is scaled to controls: 0 for no effect and ±100 for the full control effect
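Cell-based growth assay: transgenic P. falciparum expressing firefly luciferase, cultured in red cells within RPMI 1640 containing 0.5% w/v Albumax, 24 mM bicarbonate and gentamycin. A drop in luciferase activity indicates inhibition.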
Cycloheximide cs – Cycloheximide Counterscreen for Small Molecule Inhibitors of Shiga Toxin; cell reporter, cycloheximide protein synthesis inhibition counterscreen; max response, %; 300,000 compounds, 12% hits; in the data active = max response mostly above about 13%, no sharp cut-off; inactive = mostly below about 14%; also: read at 38.3 µM for the half of the compounds with a filed dose; 0% is about no effect
* marks the source's active call; other numbers are inactive results; ! = not confirmed by another sample; [ ] = remark or other dose. Unless noted, calls follow the shape of the full dose curve.

What do the screens show for `Cc1ccc(-n2c(CNCc3ccc(F)cc3)nc3ccccc3c2=O)cc1`?
NS1 function inh: 24%; Shiga inhibitor: 14; SARS PLP yeast: -1%; Pf growth 96h: inconclusive; Pf growth 48h: inconclusive; Cycloheximide cs: 15*

How did CC(C)(C)NC(=O)Cn1ccc(=N)c2ccccc21 do in these assays?
NS1 function inh: -4%; Shiga inhibitor: 12; SARS PLP yeast: -1%; Pf growth 96h: -98%; Pf growth 48h: inconclusive; Cycloheximide cs: 1

What do the screens show for `Cc1sc(NC(=S)NC(=O)c2ccco2)c(C#N)c1C`?
NS1 function inh: -4%; Shiga inhibitor: 27; SARS PLP yeast: -2%; Pf growth 96h: -39%; Pf growth 48h: 39%; Cycloheximide cs: 15*

What do the screens show for `O=[N+]([O-])c1ccc(N2CCN(S(=O)(=O)c3ccccc3)CC2)cc1NCc1cccnc1`?
NS1 function inh: 14%; Shiga inhibitor: -4; SARS PLP yeast: 0%; Pf growth 96h: -1%; Pf growth 48h: 9.3µM*; Cycloheximide cs: -1

What do the screens show for `Cc1ccc(NC(=O)CN(C)C(=O)CNC(=O)c2sc3ccccc3c2Cl)cc1`?
Pf growth 96h: 22%; Pf growth 48h: 14%

Results for COc1cc(OC)cc(C(=O)N2CCC3(CC2)NCCc2[nH]cnc23)c1 ?
NS1 function inh: 3%; Shiga inhibitor: -3; SARS PLP yeast: -4%; Pf growth 96h: -24%; Pf growth 48h: 9%; Cycloheximide cs: -12

How did O=C(CN1CCCC1)Nc1cccc(Cl)c1Cl do in these assays?
NS1 function inh: 1%; SARS PLP yeast: 2%; Pf growth 96h: -34%; Pf growth 48h: 34%; Cycloheximide cs: 10

How did COC(=O)NCCc1cc(OC)c(OC)cc1S(=O)(=O)N1CC(=O)Nc2ccccc21 do in these assays?
NS1 function inh: 1%; Shiga inhibitor: -6; SARS PLP yeast: 4%; Pf growth 96h: 11%; Cycloheximide cs: -3

What do the screens show for `CCCOc1ccc(C(=O)NC2CCSc3ccccc32)cc1` (stereo not drawn)?
NS1 function inh: -2%; Shiga inhibitor: 26; SARS PLP yeast: -1%; Pf growth 96h: -16%; Pf growth 48h: inconclusive; Cycloheximide cs: 16

How did COc1ccc(CCn2c(C)nc3c(c(=O)c4ccccc4n3C)c2=O)cc1 do in these assays?
NS1 function inh: -4%; Shiga inhibitor: -7; SARS PLP yeast: 2%; Pf growth 96h: 4.7µM*; Pf growth 48h: inconclusive; Cycloheximide cs: 0

Results for COc1ccc(C(=O)N2CCN(C3CCC(c4ccccc4)CC3)CC2)cc1OC (stereo not drawn) ?
NS1 function inh: -9%; Shiga inhibitor: -9; SARS PLP yeast: 1%; Pf growth 96h: 9.3µM*; Pf growth 48h: inconclusive; Cycloheximide cs: -3

Results for Cc1cc(=O)oc2cc(NC(=O)CC(N)C(=O)O)ccc12 (stereo not drawn) ?
Shiga inhibitor: -4; Cycloheximide cs: -4

Results for Cc1ccc(COc2coc(CN3CCN(C(=O)c4ccco4)CC3)cc2=O)cc1 ?
SARS PLP yeast: 1%; Pf growth 96h: inconclusive; Pf growth 48h: 12µM*

Results for CCOc1ccc(C2=C(C(C)=O)Sc3nnc(C)n3N2C(C)=O)cc1 ?
Shiga inhibitor: 45; Cycloheximide cs: 20*

How did C/C(=N\NC(=O)c1cnccn1)c1ccc([N+](=O)[O-])cc1 do in these assays?
NS1 function inh: 2%; Shiga inhibitor: 10; SARS PLP yeast: -1%; Pf growth 96h: 1%; Pf growth 48h: 136%; Cycloheximide cs: 20*

What do the screens show for `Oc1cccc(C=NCc2ccccc2)c1O`?
NS1 function inh: 4%; Shiga inhibitor: -6; SARS PLP yeast: -6%; Pf growth 96h: inconclusive; Pf growth 48h: -21%; Cycloheximide cs: -1

What do the screens show for `Cc1ccc(NC(=O)COC(=O)Cn2cnc3ccccc32)c(C)c1`?
SARS PLP yeast: -17%

Results for COc1ccc(C2/C=C\CN(C(=O)c3ccc(C)cc3)CC(=O)N2Cc2ccc(F)cc2)cc1 (stereo not drawn) ?
NS1 function inh: 1%; Shiga inhibitor: 163*!; SARS PLP yeast: -1%; Pf growth 96h: inconclusive; Pf growth 48h: inconclusive; Cycloheximide cs: 82*!

What do the screens show for `S=c1[nH]c2cc(-c3ccccc3)ccc2o1`?
NS1 function inh: -101%; Shiga inhibitor: 9; SARS PLP yeast: -12%; Pf growth 96h: 42%; Pf growth 48h: 32%; Cycloheximide cs: 11

Results for COc1cccc(CNc2ccc(N3CCC(C)CC3)cc2)c1OC ?
NS1 function inh: 13%; Shiga inhibitor: 17; SARS PLP yeast: 8%; Pf growth 96h: inconclusive; Pf growth 48h: 1.9µM*; Cycloheximide cs: 13

What do the screens show for `Cc1cc(C)n2cc(CSc3nnnn3-c3ccc(Cl)cc3)nc2n1`?
NS1 function inh: -5%; Shiga inhibitor: -1; SARS PLP yeast: 0%; Pf growth 96h: 31%; Pf growth 48h: -4%; Cycloheximide cs: -2

What do the screens show for `COc1cccc(/C=C2\N=C(c3cncc(Br)c3)OC2=O)c1`?
NS1 function inh: 8%; Shiga inhibitor: -4; SARS PLP yeast: inconclusive; Pf growth 96h: 43%; Pf growth 48h: 6%; Cycloheximide cs: 25*

What do the screens show for `O=C(CCCOc1ccc(Cl)cc1)N1CCCCC1`?
NS1 function inh: -18%; Shiga inhibitor: 85*; SARS PLP yeast: -7%; Pf growth 48h: 70%; Cycloheximide cs: 40*

How did CCCCCCCNC(=O)C1(CC2CC(c3cccc(Br)c3)=NO2)CCN(C(=O)CCCCCBr)CC1 (stereo not drawn) do in these assays?
SARS PLP yeast: 2%; Pf growth 96h: inconclusive; Pf growth 48h: 13µM*

How did Cn1cc(-c2cccc(C(F)(F)F)c2)cc(C#N)c1=O do in these assays?
NS1 function inh: 0%; Shiga inhibitor: -10; SARS PLP yeast: -2%; Pf growth 96h: 70%; Pf growth 48h: 43%; Cycloheximide cs: 3

What do the screens show for `CCCC(=O)NC(c1ccc(OC)cc1)c1ccc2cccnc2c1O` (stereo not drawn)?
NS1 function inh: -61%; Shiga inhibitor: -1; SARS PLP yeast: -4%; Pf growth 96h: inconclusive; Pf growth 48h: 1.3µM*; Cycloheximide cs: -2
